In the library only some 3.2% were active in any assay of this set; here they are far more common.
BRCT inh red – BRCT-phosphoprotein interaction inhibition (red fluorophore); P38398; BRCT-phosphopeptide binding, red fluorescence polarization; Potency, µM (highest dose often 76.9 µM), most hits filed as inhibitors; 75,000 tested, 0.03% active; AID 892
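Fluorescence polarization: 100 nM His-tagged BRCA1 BRCT with 100 nM TAMRA-labelled phospho-BACH1 decapeptide, phosphate buffer pH 7.3 with 150 mM NaCl, DTT, 0.01% Tween 20; 12 min RT. Binding inhibition seen as FP decrease.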
HEK293 cAMP cs – counter-screen for TSHR agonists: cAMP increase in parental HEK293. parental HEK293 CNG cAMP sensor, membrane potential fluorescence. Potency, µM (titrated, usually from 57.1 µM), actives largely listed as activators. 73,000 tested, 2.5% active. AID 938; also: nearly all actives have a fitted effect of over 55% in size
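Counterscreen for endogenous-receptor signalling: CNG-channel HEK 293 cells report cAMP rise by membrane depolarization. After 60 min dye equilibration with 100 uM RO 20-1724, compounds incubated 30 min before bottom-read fluorescence at 590 nm.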
Pol III holo inh – DNA polymerase III holoenzyme inhibition. AID 603. reconstituted DNA polymerase III holoenzyme replication, biochemical. 71,000 tested, 0.25% active. Potency, µM (series often up to 57.1 µM)
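Reconstituted *E. coli* holoenzyme (0.35 nM Pol III, 1 nM beta, 154 nM SSB, 2 nM primase) was preincubated with compound for 15 min at RT. Synthesis on 1.4 nM ssM13Gori ran 35 min, then was stopped with PicoGreen/EDTA and read as dsDNA fluorescence.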
BRCT inh green – blocks human BRCA1 BRCT binding to phosphopeptide, green readout. AID 875. P38398. 75,000 tested, 0.05% active. BRCA1 BRCT-phosphopeptide binding, green fluorescence polarization. Potency, µM (series often up to 76.9 µM), hits mostly inhibitors
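Compounds were incubated for 12 min at room temperature with a complex of 100 nM fluorescein-tagged pBACH1 decapeptide and 250 nM His-tagged BRCT protein. Buffer was phosphate pH 7.3 with EDTA, DTT and Tween 20. Disruption of binding lowers the polarization signal.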
TSHR agonist – activates the human thyroid stimulating hormone receptor. HEK293-CNG-TSHR cells (CNG channel as cAMP sensor), membrane potential dye, cAMP. Potency, µM (top dose mostly 57.1 µM), most hits filed as activators. 73,000 tested, 0.48% active. AID 926; active = well fitted activation curve with a large enough effect in the main read-out, with a control signal flat, not every such curve was filed as active; inconclusive = small, poorly fitted or top-dose-only effect, or a change in a side signal; inactive = no such curve, though single readings can be large or run the other way; reference of the percent scale not stated here;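 also: the control signal comes from parental cells without the receptor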
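HEK 293 cells stably expressing TSHR and a cAMP-gated CNG channel; parental CNG-only cells as counterscreen. Cells preloaded 60 min with membrane potential dye plus 100 uM RO 20-1724, then compound 30 min; fluorescence read at 590 nm.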
YjeE inh – inhibitors of E. coli YjeE (TsaE) | purified YjeE enzyme, qHTS inhibition assay | Potency, µM | 71,000 tested, 0.05% active | AID 605
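Fluorescence polarization of a BODIPY Texas Red–ADP probe (2 uM) bound to purified YjeE (10 uM) was read after 15 min room-temperature incubation with compounds. Loss of polarization marks inhibitors; ADP serves as titrated control.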
Of the large screens only hits and unclear results are named; the others gave an inactive call. Unless noted, calls follow the shape of the dose curve; as a rule, active = well fitted curve in the direction sought with a large enough effect; inconclusive = small, poorly fitted or top-dose-only effect, or another doubt; inactive = no such curve, though single readings can be large; an effect the other way counts as inactive or inconclusive.

Cc1nc2cnc(N3CCN(C)CC3)nc2n(CCc2ccccc2)c1=O	HEK293 cAMP cs inconclusive, TSHR agonist inconclusive
COc1[nH]c(/N=C/c2ccccc2)c(C#N)c1C#N	BRCT inh red 32µM, BRCT inh green 25µM
O=C(Oc1ccccc1)N1CCC2(CCCN(c3ncccn3)C2)CC1	HEK293 cAMP cs 20µM, TSHR agonist inconclusive
Cc1nnc(NCc2ccco2)c2ccccc12	none
CC1Oc2ccccc2N(CC(=O)c2cccc(Cl)c2)C1=O (configuration not stated)	HEK293 cAMP cs inconclusive, TSHR agonist inconclusive
Cc1ccc(Cn2c(SCC(C)C)nc3c2c(=O)n(C)c(=O)n3C)cc1	HEK293 cAMP cs 25.1µM, TSHR agonist inconclusive
CCN(CC)S(=O)(=O)c1cccc(-c2nnc(SCCOc3ccccc3)o2)c1	HEK293 cAMP cs 7.9µM, TSHR agonist inconclusive
Cc1ccc(-c2cc(C(F)F)n3ncc(C(=O)N4CCN5CCCC5C4)c3n2)cc1 (configuration not stated)	HEK293 cAMP cs 20µM, TSHR agonist inconclusive
Cc1ccc(C)c(Cn2c(=O)n(CCC(=O)NCc3ccco3)c(=O)c3ccccc32)c1	none
COc1ccc(Oc2ncc3nc(C)c(=O)n(CCc4ccccc4)c3n2)cc1	HEK293 cAMP cs inconclusive, TSHR agonist inconclusive
COC(=O)c1cc(Br)c(=O)n(Cc2ccncc2)c1	none
COC(=O)[C@@]1(Cc2ccc(F)cc2)[C@H]2c3cc(C(=O)N4CCCC4)n(CCF)c3C[C@H]2CN1C(=O)c1ccccc1	HEK293 cAMP cs inconclusive, TSHR agonist inconclusive
CNc1nc(N2CCc3ccccc32)ncc1F	none
COc1cc(Cl)ccc1S(=O)(=O)n1nc(C)cc1C	none
c1ccc(-c2cc3c(-n4cccc4)ncnc3o2)cc1	HEK293 cAMP cs 20µM, TSHR agonist inconclusive
COc1ccc(NC(=O)CSc2nnc(-c3ccoc3C)n2CCc2ccccc2)cc1	TSHR agonist 25µM
COc1cccc(/C=N/n2c(C)nc3ccccc32)c1OC	HEK293 cAMP cs 15.8µM, TSHR agonist inconclusive
Cc1cccc(-n2ncc3c(NCCCn4ccnc4)ncnc32)c1	HEK293 cAMP cs inconclusive, TSHR agonist inconclusive
COc1cc(C(c2sc3nc(C)nn3c2O)N2CC(C)CC(C)C2)cc(OC)c1OC (configuration not stated)	HEK293 cAMP cs inconclusive, TSHR agonist inconclusive
COc1ccc(-n2c(=O)c(C)nc3cnc(Oc4cccc(Cl)c4)nc32)cc1	HEK293 cAMP cs 16µM, TSHR agonist inconclusive
CCOC(=O)C1CCN(S(=O)(=O)c2ccc3[nH]c(=O)oc3c2)CC1	none
CCN(CC)S(=O)(=O)c1cccc(-c2nnc(SCC(=O)c3cc(C)n(C)c3C)o2)c1	HEK293 cAMP cs 16µM, TSHR agonist inconclusive
CC(C)=C1C2C=CC1C1C(=O)N(c3ccc4c(c3)OCO4)C(=O)C21 (configuration not stated)	TSHR agonist 2.5µM
CCCn1nnc(NC(=O)c2ccc(Cl)cc2Cl)n1	none
Cc1cc2oc(=O)cc(CN3CCCCC3C)c2c(C)c1Cl (configuration not stated)	HEK293 cAMP cs 25µM, TSHR agonist inconclusive
Cc1cc(C(=O)CSc2nnc(-c3ccco3)o2)c(C)n1-c1ccc2c(c1)OCCO2	HEK293 cAMP cs 15.8µM, TSHR agonist inconclusive
O=C(CN(Cc1cccs1)C(=O)CN1C(=O)COc2ccccc21)NCc1ccco1	HEK293 cAMP cs 16µM, TSHR agonist inconclusive
COC(=O)c1cc2c(C)nn(-c3ccccc3)c2s1	none
O=c1cnc2cnc(Oc3cccc(Cl)c3)nc2n1CCc1ccccc1	HEK293 cAMP cs inconclusive, TSHR agonist inconclusive
Cc1nn(-c2ccccc2)c2sc(C(=O)N(CC(=O)NC(C)(C)C)Cc3ccco3)cc12	HEK293 cAMP cs 16µM, TSHR agonist inconclusive
CCn1c(=O)cc(OCC(=O)Nc2ccc(C)cn2)c2ccccc21	none
O=C(CN1CCN(C2CCCCC2)CC1)Nc1ccccc1-c1ccccc1	HEK293 cAMP cs 15.8µM, TSHR agonist inconclusive
Cc1cc(C)nc(N2CCN(c3ncnc4c3cnn4Cc3ccc(Cl)cc3Cl)CC2)n1	none
C[C@@H](Cc1ccccc1)Nc1ncnc2c1ncn2[C@@H]1O[C@@H](CO)[C@H](O)[C@@H]1O	HEK293 cAMP cs 25µM, TSHR agonist inconclusive
O=C1Nc2ccc(S(=O)(=O)N3CCCCCC3)c3cccc1c23	HEK293 cAMP cs 32µM, TSHR agonist inconclusive
O=C(C1CCN(S(=O)(=O)N2CCC3(CC2)OCCO3)CC1)N1CCC(Cc2ccccc2)CC1	none
COC(=O)C1=C(C)N(C)C(C)=C(C(=O)OC)C1c1ccncc1	none
CCOC(=O)c1cccc(NC(=O)CSc2nnc(-c3ccoc3C)n2CC)c1	none
CC(=O)Nc1ccc(S(=O)(=O)Nc2ccc(S(=O)(=O)N3CCCCCC3)cc2)cc1	none
COc1ccc2[nH]c(=O)c(C(c3nnnn3C(C)(C)C)N(Cc3ccco3)CC3CCCO3)cc2c1 (configuration not stated)	HEK293 cAMP cs 16µM, TSHR agonist inconclusive
CCn1c(SCC(=O)N2CCc3ccccc3C2)nc2c1c(=O)n(C)c(=O)n2C	none
O=C(NCCc1ccccc1)c1cnn2c(C(F)F)cc(C3CC3)nc12	HEK293 cAMP cs inconclusive, TSHR agonist inconclusive
CCC(C)(C)n1nnnc1CN(Cc1cc2cc(OC)ccc2[nH]c1=O)C1CCCC1	HEK293 cAMP cs 20µM, TSHR agonist inconclusive
Cc1cc(NC(=O)c2cc(-c3cccnc3)nc3c(C)c(C)ccc23)no1	HEK293 cAMP cs 25µM, TSHR agonist inconclusive
CCOC(=O)c1[nH]c(C)c(CN(CCc2ccccc2)S(C)(=O)=O)c1C	TSHR agonist 32µM
COc1ccccc1-c1nnc(SCC(=O)NC2CCCCC2)o1	none
Cc1ccc(Nc2nc(CSc3nnc(-c4cccs4)o3)cs2)cc1	none
CC(C)C(NC(=O)c1ccccc1NC(=O)c1ccco1)C(=O)O (configuration not stated)	HEK293 cAMP cs 32µM, TSHR agonist inconclusive
CC(=O)N(C(C)=O)c1ncc2c([nH]c3ccccc32)c1C#N	HEK293 cAMP cs 25µM, TSHR agonist inconclusive
O=C(O)c1ccccc1NS(=O)(=O)c1ccccc1C(F)(F)F	none
CCCC/C=C/C(NC(=O)C(C)(C)C)c1ccccc1 (configuration not stated)	HEK293 cAMP cs 25µM, TSHR agonist inconclusive
CC(C)(C)NC(=O)NC(=O)COC(=O)COc1ccc2c(c1)CCC2	none
CC(=O)NC(CC(C)C)C(=O)NC(=O)NCc1ccccc1 (configuration not stated)	none

Bioassay records as filed in PubChem.
